PubChem BioAssay AID1030 (National Center for Advancing Translational Sciences (NCATS), 2008)
Out of some 220,000 compounds screened, about 16,000 (7.3%) were called active. Another 25% or so got no clear call; they are omitted. Calls come from the whole dose curve; as a rule, active = well fitted inhibition curve with a large enough effect (not every such curve was filed as active); inconclusive = small, poorly fitted or top-dose-only effect, or another doubt; inactive = no such curve, though single readings can be large or run the other way. What follows is part of a selection rich in actives, with near analogues and random picks from the rest. A call without a number means that no potency is given here.

molecular target: Aldehyde dehydrogenase 1A1 (Homo sapiens) (UniProt P00352); assay: qHTS Assay for Inhibitors of Aldehyde Dehydrogenase 1 (ALDH1A1); conditions: Purified ALDH1A1, NADH fluorescence, propionaldehyde substrate; series mostly up to 75.3 µM
Sequence (P00352 whole entry, looked up): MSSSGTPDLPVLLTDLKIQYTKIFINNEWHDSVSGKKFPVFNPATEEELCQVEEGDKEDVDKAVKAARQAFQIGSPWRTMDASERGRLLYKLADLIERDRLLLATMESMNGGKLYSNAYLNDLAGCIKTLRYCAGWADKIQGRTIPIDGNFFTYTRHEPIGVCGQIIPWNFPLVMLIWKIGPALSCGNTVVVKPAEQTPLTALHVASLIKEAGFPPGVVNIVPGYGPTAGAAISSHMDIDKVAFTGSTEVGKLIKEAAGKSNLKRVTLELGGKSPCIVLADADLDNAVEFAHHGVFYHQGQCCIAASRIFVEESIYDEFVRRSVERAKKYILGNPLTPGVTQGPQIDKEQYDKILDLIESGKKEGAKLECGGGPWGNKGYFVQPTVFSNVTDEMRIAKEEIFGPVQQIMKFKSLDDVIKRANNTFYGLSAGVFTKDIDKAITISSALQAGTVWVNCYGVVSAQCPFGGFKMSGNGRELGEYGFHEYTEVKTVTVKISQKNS
Potency is the fitted concentration of half-maximal effect.

| Structure (SMILES) | Potency | activity, negative = inhibition |
| --- | --- | --- |
| CCOC(=O)C1=C(C)NC(C)=C(C(=O)OCC)C1c1ccccn1 | inactive | – |
| O=C(C1CCCO1)N(c1ccc(F)cc1)C1C=CS(=O)(=O)C1 (configuration not stated) | inactive | – |
| Cc1nc(C)c(-c2csc(NCCc3ccccc3)n2)s1 | inactive | – |
| CCOC(=O)c1ccc(N2C(=O)CC(Sc3nc(O)c(CC)c(=O)[nH]3)C2=O)cc1 (configuration not stated) | 10 µM (active) | – |
| O=C(Nc1cccnc1)c1cc2cc(Br)ccc2oc1=O | inactive | – |
| CCOC(=O)C(=Cc1ccccc1OC)C(=O)OCC | inactive | – |
| CC1CN/C(=C\C(=O)c2ccc(Br)cc2)C(=O)N1 (configuration not stated) | inactive | – |
| CC1(C)CC(N(Cc2ccccc2)C(=O)Cc2ccccc2)CCO1 (configuration not stated) | inactive | – |
| CC(C)N1CCC(N2CCN(Cc3cccnc3)CC2CCO)CC1 (configuration not stated) | inactive | – |
| Cc1ccc(S(=O)(=O)N(C)CC(=O)OCC(=O)N2CC(=O)Nc3ccccc32)cc1 | inactive | – |
| C/C(=N\NC(=O)c1cccnc1)c1ccc(-c2ccccc2)cc1 | inactive | – |
| CN1/C(=C\C(=O)c2cccnc2Cl)C(C)(C)c2ccccc21 | inactive | – |
| CC1=NN(C(=O)c2ccc(Br)cc2)C(O)(c2ccccc2)C1 (configuration not stated) | inactive | – |
| COc1ccccc1C(=O)Nc1ccc(NC(=O)c2ccco2)c(C)c1 | 8.91 µM (active) | – |
| CC1(C)Cc2cccc(OCC(=O)Nc3nccs3)c2O1 | inactive | – |
| Cc1ccc(S(=O)(=O)N(C)C)cc1NC(=O)c1ccccc1Br | inactive | – |
| Cc1ccc(C(=O)c2c(NC(=O)c3ccncc3)sc3c2CCCC3)cc1 | inactive | – |
| Cc1ccc(SCC(=O)NC(=O)NCc2ccco2)c(C)c1 | 22.4 µM (active) | – |
| COCC1CCCN(Cc2nc(-c3ccc4c(c3)OCO4)no2)C1 (configuration not stated) | inactive | – |
| COc1ccc(C(=O)Nc2ccc(F)cc2F)cc1 | inactive | – |
| O=C(NNC(=S)NC1CCCCC1)c1ccccc1Cl | inactive | – |
| COc1ccc(C2(CNC(=O)Cc3ccc(OC)c(OC)c3)CCCC2)cc1 | inactive | – |

| Structure (SMILES) | Potency | activity, negative = inhibition |
| --- | --- | --- |
| Cn1c(N)c(C(=O)COC(=O)/C=C/c2ccc(OC(F)F)cc2)c(=O)n(C)c1=O | inactive | – |
| COc1ccc(C)cc1NC(=O)Nc1ccccc1SC | inactive | – |
| CCOc1ccc(C(=O)NC(=S)Nc2ccc(NC(=O)C(C)C)cc2)cc1[N+](=O)[O-] | inactive | – |
| O=C(CCc1nnc(CCCCc2ccccc2)o1)NC(c1cccnc1)C(F)(F)F (configuration not stated) | inactive | – |
| Fc1ccc(OCc2nn3c(Cn4nnc5ccccc54)nnc3s2)cc1 | 22.4 µM (active) | – |
| O=Cc1c(Cl)cccc1Cl | 14.1 µM (active) | – |
| CC1CCCCC1NC(=O)COC(=O)Cc1ccc(Br)cc1 (configuration not stated) | inactive | – |
| COc1ccc(-c2[nH]ncc2CN(C)Cc2c(C)n[nH]c2C)c(OC)c1 | inactive | – |
| O=C(c1ccc(F)cc1)n1cc(C(=S)N2CCOCC2)c2ccccc21 | 31.6 µM (active) | – |
| COc1ccc(/C(N)=N/OC(=O)CCCc2ccccc2)cc1 | inactive | – |
| CCC(C)(C)NC(=O)C1c2ccccc2Oc2ccccc21 | inactive | – |
| CCc1nnc(NC(=O)CSc2nnnn2-c2cccc(C(C)=O)c2)s1 | inactive | – |
| CCCn1c(N)c(C(=O)CSc2nnc(-c3cccnc3)n2-c2ccc(C)cc2C)c(=O)[nH]c1=O | inactive | – |
| CC(c1ccco1)N(C(=O)c1ccc(S(=O)(=O)N2CCCCC2)cc1)c1ccccn1 (configuration not stated) | 12.6 µM (active) | – |
| Cc1ccc(NC(=S)N(CCCN2CCCC2)Cc2cccn2Cc2ccc(Cl)cc2)cc1 | inactive | – |
| NS(=O)(=O)c1ccc(CCNC(=O)c2ccc([N+](=O)[O-])cc2[N+](=O)[O-])cc1 | inactive | – |
| O=C(O)c1ccc2c3c(cccc13)C(=O)N(OS(=O)(=O)c1ccccc1)C2=O | inactive | – |
| COCCOC(=O)C1=C(C)NC(=O)NC1c1ccc(Cl)cc1 (configuration not stated) | inactive | – |
| CCOCCCNC(=O)C(NC(=O)Cc1c[nH]c2ccccc12)c1ccc(OC)cc1 (configuration not stated) | inactive | – |
| O=C(NCc1cccnc1)c1nc(-c2cccs2)no1 | inactive | – |
| COc1ccc(-n2c(SCC(=O)OC(C)C)nnc2-c2ccccn2)cc1 | inactive | – |
| COc1ccccc1CC(=O)Nc1ccc([N+](=O)[O-])cc1OC | inactive | – |

| Structure (SMILES) | Potency | activity, negative = inhibition |
| --- | --- | --- |
| COc1ccc2nccc(C(=O)O)c2c1 | – | 9.43% [at 20.9 µM] (inactive) |
| O=C(NCc1ccccc1Cl)C1CCN(S(=O)(=O)N2CCOCC2)CC1 | inactive | – |
| C=CCOC(=O)C1=C(C)NC(SCC(=O)OCC)=C(C#N)C1c1ccc(C)cc1 (configuration not stated) | inactive | – |
| COc1ccc(-c2nn(-c3ccccc3)cc2/C=C\C(=O)N2CCOCC2)cc1[N+](=O)[O-] | inactive | – |
| COC(=O)c1cc(NC(=O)c2cccnc2)ccc1N1CCOCC1 | inactive | – |
| O=C1NCC(=O)N(Cc2ccccc2)/C1=C/c1ccccc1 | inactive | – |
| Cc1cccc(N2C(=O)SC(SC(=Nc3ccccc3)Nc3ccccc3)C2=O)c1 (configuration not stated) | 15.8 µM (active) | – |
| O=C(N1CCCC1)C12CC3CC(C1)CC(C(=O)N1CCCC1)(C3)C2 | inactive | – |
| C/C(Cl)=C\Cn1c(Nc2cccc(C)c2)nc2c1c(=O)n(C)c(=O)n2C | 20 µM (active) | – |
| CCCCC(NC(=O)c1cccc(Br)c1)C(=O)O (configuration not stated) | inactive | – |
| COc1cccc2c1OCC1COc3c(c(=O)n(C)c(=O)n3C)C21 (configuration not stated) | inactive | – |
| CC(=O)Nc1ccc(S(=O)(=O)Oc2ccc(/C=N/N=C3/NC(=O)C(CC(=O)O)S3)cc2)cc1 (configuration not stated) | inactive | – |
| O=C(CCC(=O)N1CCN(S(=O)(=O)c2ccccc2)CC1)NC1CCCc2ccccc21 (configuration not stated) | inactive | – |
| CCOc1cc(C2C(C(=O)OC(C)C)=C(C)NC3=C2C(=O)CCC3)cc([N+](=O)[O-])c1O (configuration not stated) | inactive | – |
| Cc1cc(C)nc(NC(=O)Nc2ccccc2C(F)(F)F)n1 | 35.5 µM (active) | – |
| COc1ccc(Cl)cc1N(CC(=O)N/N=C/c1ccc(OCC(N)=O)cc1)S(C)(=O)=O | inactive | – |
| CC(C)(C)OC(=O)NCCCC1=CC2=CC(=O)C(C)(OC(=O)c3ccco3)C(=O)C2=CO1 (configuration not stated) | inactive | – |
| COCCNC(=O)CCCn1c(=O)c2ccccc2n(Cc2cccc([N+](=O)[O-])c2)c1=O | inactive | – |
| COCC1CCCN(Cc2cn[nH]c2-c2cc3ccccc3o2)C1 (configuration not stated) | inactive | – |
| S=c1[nH]nc(-c2ccccc2)n1/N=C/c1c[nH]c2ccccc12 | inactive | – |
| CN(CCC1CCOCC1)Cc1cn[nH]c1-c1ccc(-c2ccccc2)cc1 | 10 µM (active) | – |
| CCCCN(C)CCC(=O)Nc1ccc(Cl)cc1 | inactive | – |

| Structure (SMILES) | Potency | activity, negative = inhibition |
| --- | --- | --- |
| COC(=O)C1=C(C)NC(=O)CC1c1ccccc1OC (configuration not stated) | inactive | – |
| CC(Nc1oc(-c2ccccc2)nc1-c1ccccc1)c1ccccc1 (configuration not stated) | inactive | – |
| CCc1nnc(NC(=O)c2cccc(S(=O)(=O)N(C)c3ccc(OC)cc3)c2)s1 | inactive | – |
| O=C(/C=C/NCc1ccc(F)cc1)c1ccccc1 | inactive | – |
| Cc1ccc(C)c(NC(=O)C2CCCN2C(=O)OC(C)(C)C)c1 (configuration not stated) | inactive | – |
| Cc1ccc(NC(=O)Cn2c(=O)n(CCC(=O)NC3CCN(Cc4ccccc4)CC3)c(=O)c3ccccc32)cc1 | inactive | – |
| O=C(CSc1nnnn1-c1ccc(O)cc1)N1N=C(c2ccc3ccccc3c2)CC1c1ccccc1 (configuration not stated) | inactive | – |
| OCC1(CCOc2ccccc2)CCN(Cc2cn[nH]c2-c2ccccc2)CC1 | inactive | – |
| O=C(CNS(=O)(=O)c1ccccc1)NCC(=O)OCc1ccccc1F | inactive | – |
| COc1ccc(NC(=S)Nc2ccccc2Cl)cn1 | inactive | – |
| O=C(CN1CCN(Cc2ccc(F)cc2Cl)C1=O)NCc1cccs1 | inactive | – |
| CCO[C@@H]1OC(C(=O)NCc2nc3ccccc3[nH]2)=C[C@H](C2CCCCC2)[C@H]1CCCO | inactive | – |
| O=C(COc1ccc2c(C(F)(F)F)cc(=O)oc2c1)Nc1ccc2c(c1)OCCO2 | inactive | – |
| COCCCNC(=S)NC(=O)c1ccccc1 | inactive | – |
| Cc1ccc(C(=O)NC(=S)NCCN2CCOCC2)cc1 | inactive | – |
| CCOC(=O)N1CC=C2C(C#N)=C(N)C(C#N)(C#N)[C@H](c3cccs3)[C@H]2C1 | 20 µM (active) | – |
| Cc1ccc(CNC(=O)CCNS(=O)(=O)c2ccc(Br)s2)cc1 | inactive | – |
| COc1cccc(-n2c(=S)[nH]c3c(oc4ccccc43)c2=O)c1 | inactive | – |
| C=C(C)CNC(=S)Nc1ccc(S(=O)(=O)Nc2cnc3ccccc3n2)cc1 | inactive | – |
| CC1CC(C)CN(CC(=O)Nc2ccc(S(N)(=O)=O)cc2)C1 (configuration not stated) | 8.91 µM (active) | – |
| Cc1ccc(C)c(OCC(=O)N2CCN(C(=O)c3ccco3)CC2)c1 | inactive | – |
| Cc1c(S(=O)(=O)O)ccc(N=Nc2c(O)c(C(=O)O)cc3ccccc23)c1Cl | 3.55 µM (active) | – |

| Structure (SMILES) | Potency | activity, negative = inhibition |
| --- | --- | --- |
| CCNC(=S)NNC(=O)C1CCN(Cc2ccccc2)CC1 | inactive | – |
| Cc1ccc(C(=O)CSc2nc3ccccc3c(=O)n2N)o1 | 28.2 µM (active) | – |
| COC(=O)c1nn(-c2cccc(Cl)c2)ccc1=O | inactive | – |
| O=C(CSc1ncnc2c1nnn2Cc1ccc(F)cc1)NC1CCCC1 | inactive | – |
| COCCn1c(N)c(N(Cc2ccccc2)C(=O)C2CCCCC2)c(=O)[nH]c1=O | inactive | – |
| CN1CCN(NC(=O)c2ccc(S(=O)(=O)N3CCCCCC3)cc2)CC1 | inactive | – |
| O=C(Cn1c(=S)nc2ccccn21)N1CCc2ccccc2C1 | inactive | – |
| O=[N+]([O-])/C(N=Nc1ccccc1)=N\Nc1ccccc1 | 14.1 µM (active) | – |
| CS(=O)(=O)c1ccc2nc(NC(=O)C3CCCCC3)sc2c1 | inactive | – |
| COc1cc(/C=N/O)ccc1OCc1ccc([N+](=O)[O-])cc1 | inactive | – |
| S=c1[nH]nc(SCc2ccccc2Cl)c2[nH]cnc12 | 0.0316 µM (active) | – |
| CCCn1nc(C(=O)N2CCCc3ccccc32)c2ccccc2c1=O | inactive | – |
| CCCCC(=O)Nc1ccc2c(c1)OCCO2 | inactive | – |
| CCN(CC)C(=O)CSc1nc2ccccc2o1 | inactive | – |
| O=C(CC(O)(C(F)(F)F)C(F)(F)F)Nc1ccc(Cl)c(Cl)c1 | inactive | – |
| Cc1cc(OCC(=O)NC2CCN(C)CC2)ccc1[N+](=O)[O-] | inactive | – |
| S=c1[nH]nc(NCCc2ccccc2)s1 | 12.6 µM (active) | – |
| O=C(c1ccncc1)c1ccc([N+](=O)[O-])cc1 | inactive | – |
| NS(=O)(=O)c1ccc(NC(=O)COC(=O)c2ccc(Cl)nc2)cc1 | inactive | – |
